Source: PubChem BioAssay AID1851 (National Center for Advancing Translational Sciences (NCATS), 2009)
“And” between values parts separate entries of the source, which are not always exact repeats. Identical values can stand only once. The whole screen tested about 16,000 compounds, of which about 5,100 (32%) were called active. Not shown: some 25% with an inconclusive outcome. The list shows a part of the results. Unmarked numbers belong to inactive results. Calls follow the shape of the dose curve; as a rule, active = well fitted curve in the direction sought with a large enough effect; inconclusive = small, poorly fitted or top-dose-only effect, or effect the other way; inactive = no such curve, though single readings can be large or run the other way.
% is scaled to controls: 0 for no effect and ±100 for the full control effect.

What follows are molecules tested against Cytochrome P450 3A4 (Homo sapiens) (UniProt P08684) (assay: Cytochrome panel assay with activity outcomes). Conditions: recombinant CYP, pro-luciferin dealkylation, luminescence, p450-cyp3a4; series mostly up to 57.1 µM.
Cytochrome P450 3A4 (Homo sapiens), sequence (P08684 whole entry, looked up): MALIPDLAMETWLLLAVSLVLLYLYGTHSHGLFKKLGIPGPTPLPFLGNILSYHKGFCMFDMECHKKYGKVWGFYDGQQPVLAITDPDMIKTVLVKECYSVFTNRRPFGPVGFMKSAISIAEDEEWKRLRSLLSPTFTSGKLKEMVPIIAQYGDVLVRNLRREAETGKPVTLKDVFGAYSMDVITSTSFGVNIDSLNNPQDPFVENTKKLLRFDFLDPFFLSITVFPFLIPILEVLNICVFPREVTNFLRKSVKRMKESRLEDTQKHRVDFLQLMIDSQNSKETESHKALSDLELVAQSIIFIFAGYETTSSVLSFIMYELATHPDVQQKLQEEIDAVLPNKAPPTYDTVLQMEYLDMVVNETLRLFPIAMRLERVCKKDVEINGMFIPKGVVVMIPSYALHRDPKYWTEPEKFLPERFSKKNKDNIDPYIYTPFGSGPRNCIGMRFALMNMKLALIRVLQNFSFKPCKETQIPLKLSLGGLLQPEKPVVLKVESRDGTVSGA
`N#C[C@H](c1ccccc1)N1CCCN([C@@H](C#N)c2ccccc2)C1c1ccccc1O` (some centres not stated) was tested, and the activity, negative = inhibition was -24.5% [at 11.4 µM].
`CCCNC(=O)N1N=C(c2ccc(N)cc2)c2cc3c(cc2[C@H]1C)OCO3` was tested, and the AC50 was 1.26 µM (active).
In the case of `CO[C@H]1COC(=O)[C@H](C)NC(=O)C/C=C\[C@@H](C)[C@H](OC)COC(=O)[C@@H](OCc2ccccc2)/C=C\[C@@H]1C`, the activity, negative = inhibition is reported as -29.2% [at 11.4 µM].
`O=C1N=C(N2CCOCC2)S/C1=C/c1cccs1` gave an activity, negative = inhibition of -4.33% [at 2.29 µM].
`Cn1ncc2c(Cl)ncnc21` gave an activity, negative = inhibition of -9.04% [at 11.4 µM].
With `CC1(C)Oc2ccc(C#N)cc2[C@H](N2CCCC2=O)[C@H]1O` the AC50 was “inactive”.
With `Cc1noc(C)c1COc1ccc(C(=O)NCC2CCCO2)cc1` (configuration not stated) the AC50 was “inactive”.
`COCCNC(=O)c1cc(-c2cccc(OC)c2)on1` was tested, and the AC50 was “inactive”.
For `CCC(=O)Nc1ncnc2ncn(C(=O)CC)c12`, the activity, negative = inhibition was -6.29% [at 11.4 µM].
`N[C@H](C(=O)O)c1cc(O)cc(O)c1` was tested, and the AC50 was 12.6 µM (active).
`CCc1ccc(NC(=O)C2CCN(S(=O)(=O)c3c(C)[nH]c(=O)[nH]c3=O)CC2)cc1` was tested, and the AC50 was “inactive”.
`CC(=O)OC[C@@H]1O[C@@H](O/N=C2/C[C@@H](O)[C@@H](O)[C@@H]3[C@@H]4C(=O)N(Cc5ccc6c(c5)OCO6)C(=O)[C@H]4CC[C@H]23)[C@H](OC(C)=O)[C@H](OC(C)=O)[C@@H]1OC(C)=O` was tested, and the AC50 was 5.01 µM (active).
For `Cc1cccc(NC(=O)NNC(=O)c2cc(-c3ccccc3Cl)nc3ccccc23)c1`, the AC50 was 3.98 µM (active).
In the case of `Cc1ccc(C(=O)NN2CCOCC2)cc1`, the AC50 is reported as “inactive”.
`Cc1cc(NC(=O)c2cccc(F)c2)no1` was tested, and the AC50 was “inactive”.
For `O=C(c1cccc(F)c1)N1CCC[C@@]2(CCN(C(c3ccccc3)c3ccccc3)C2)C1`, the AC50 was 3.98 µM (active).
With `COCCn1c(=O)c(-c2cc(F)cc(F)c2)nc2cnc(N(C)C)nc21` the AC50 was “inactive”.
Work on `Cc1ccc(-c2c(C#N)c(N)n(-c3ccccc3)c(=O)c2C#N)cc1` yielded an activity, negative = inhibition of -3.64% [at 2.29 µM].
`CC[C@@H](Nc1ncnc2nc[nH]c12)C(=O)O` was tested, and the activity, negative = inhibition was -5.2% [at 11.4 µM].
`COCCn1c(=O)c(-c2ccc(OC)cc2)nc2cnc(OC)nc21` was tested, and the AC50 was 15.8 µM (active).
In the case of `O=P(O)(O)CCP(=O)(c1ccccc1)c1ccccc1`, the AC50 is reported as “inactive”.
`Cc1ccc(C(=O)COC(=O)CNC(=O)Cc2ccccc2)cc1[N+](=O)[O-]` was tested, and the AC50 was “inactive”.
`COc1ccc(CCCC(=O)NC2CCCCC2)cc1` was tested, and the AC50 was 20 µM (active).
For `CN1C[C@H](c2ccccc2)C(O)([C@]2(c3ccccc3)CN(C)C[C@@H](c3ccccc3)C2=O)[C@H](c2ccccc2)C1` (some centres not stated), the activity, negative = inhibition was -0.704% [at 11.4 µM].
In the case of `O=C(O)[C@@H](O)Cc1ccccn1`, the activity, negative = inhibition is reported as 15.2% [at 11.4 µM].
`COc1ccc(-c2cc(C(F)(F)F)nc(NC3CCCC3)n2)cc1OC` was tested, and the AC50 was 25.1 µM (active).
In the case of `Cc1c(CCO)c(=O)n(C)n1C(=O)c1ccc(F)cc1`, the AC50 is reported as “inactive”.
In the case of `CC1(C)N=C(N)N=C(N)N1CCCCc1ccccc1`, the activity, negative = inhibition is reported as -18.8% [at 11.4 µM].
With `COc1ccc(NC(=O)c2ccc(-n3cccn3)nc2)c(OC)c1` the AC50 was “inactive”.
With `COc1cccc(-c2nc(N(C)Cc3ccco3)c3ccccc3n2)c1` the AC50 was 10 µM (active).
With `COc1ccc(O[C@H]2C=C[C@@H](c3ccccc3)O[C@H]2COC(=O)CC/C(C)=N\O[C@@H](C)c2cn([C@H](CO)Cc3ccccc3)nn2)cc1` the AC50 was 3.98 µM (active) and 5.01 µM (active).
With `O=C(CCN1C(=O)S/C(=C\c2ccccc2)C1=O)Nc1ccc(S(=O)(=O)Nc2nccs2)cc1` the AC50 was 5.01 µM (active).
`CCOC(=O)c1c(C(C)(C)C)oc2ccc(O)cc12` was tested, and the AC50 was “inactive”.
Work on `Nc1ncnc2c1nc(-c1ccccc1)n2[C@H]1O[C@@H](CO)[C@@H](O)[C@H]1O` yielded an activity, negative = inhibition of -3.38% [at 11.4 µM].
In the case of `O=[N+]([O-])c1cc(/C=N/N2CCN(C3c4ccccc4-c4ccccc43)CC2)ccc1Cl`, the AC50 is reported as “inactive”.
`Cc1ccc(/C=N/n2c(COc3ccccc3)n[nH]c2=S)s1` was tested, and the AC50 was “inactive”.
With `CCOC(=O)N1CCN(C(=O)CCn2nc(-c3ccccc3)ccc2=O)CC1` the AC50 was “inactive”.
With `CN(C)Cc1ccccc1-c1nc(NC2CC2)c2ccccc2n1` the AC50 was 15.8 µM (active).
With `COc1ccc(Cl)cc1N=Nc1ncc[nH]1` the AC50 was 10 µM (active).
In the case of `COc1cc2c(cc1NC(=O)c1cc(-c3cccnc3)nc3ccc(C)cc13)oc1ccccc12`, the AC50 is reported as 3.98 µM (active).
Work on `CCN(CC)C[C@@H](O)CN1CCCCc2nc(C)c(C)cc21` yielded an activity, negative = inhibition of -14.9% [at 11.4 µM].
In the case of `O=[N+]([O-])c1ccc(/C=N/N/C(=N/c2ccccn2)c2ccccn2)cc1`, the AC50 is reported as “inactive”.
For `COc1cc2c(cc1OC)CN(C(=S)Nc1ccccc1)CC2`, the AC50 was 12.6 µM (active).
In the case of `N#C/C(=C/N1CCOCC1)c1ccccc1`, the AC50 is reported as “inactive”.
`CN(C)c1ccc(-c2cncnc2NCc2cccs2)cc1` was tested, and the AC50 was 0.794 µM (active).
Molecule `Cn1c(=O)c2[nH]c([C@@H]3CC(=O)C[C@H](c4nc5c([nH]4)c(=O)n(C)c(=O)n5C)N3)nc2n(C)c1=O` has an activity, negative = inhibition of 2.95% [at 11.4 µM].
Molecule `NCCCc1ccc2oc3ccccc3c2c1` has an activity, negative = inhibition of 0.505% [at 11.4 µM].
With `COc1ccc(O[C@H]2C=C[C@@H](c3ccccc3)O[C@H]2CO/N=C2/c3cc(OC)ccc3O[C@@H](c3cccc(OC)c3)[C@H]2O)cc1` the AC50 was 3.16 µM (active).
`CN(C)CCN1C(=O)C(O)=C(C(=O)c2cc3ccccc3o2)C1c1ccccn1` (configuration not stated) was tested, and the AC50 was “inactive”.
With `CCCCOc1ccc(CN2CCC(O)CC2)cc1` the AC50 was “inactive”.
`O[C@@H]1[C@@H](OCc2ccccc2)OC[C@H](O)[C@@H]1O` gave an activity, negative = inhibition of -2.87% [at 11.4 µM].
Molecule `O=C(Nc1ccc2c(c1)Cc1ccccc1-2)[C@@H]1[C@H](C(=O)O)[C@]2(Cl)C(Cl)=C(Cl)[C@@]1(Cl)C2(Cl)Cl` has an activity, negative = inhibition of -22% [at 11.4 µM].
`c1ccc2c(c1)nnn2CN1CCOCC1` was tested, and the activity, negative = inhibition was -7.23% [at 11.4 µM].
Molecule `COc1ccc(-c2nc(-c3cccc(C)c3)nc(N3CCN(C)CC3)c2C#N)cc1` has an activity, negative = inhibition of -13.1% [at 2.29 µM].
`O=C(Nc1cccc(-c2nc3ccccc3s2)c1)c1ccc2c(c1)OCO2` was tested, and the AC50 was 2.24 µM (active).
In the case of `Cc1nn(C)c(C)c1CNC(=O)c1cnn2c1NC(c1ccccc1)CC2C(F)(F)F` (configuration not stated), the AC50 is reported as 12.6 µM (active).
For `CCOc1ccc(-c2nnc3ccc(SC)nn23)cc1`, the AC50 was “inactive”.
With `Cn1c(-c2ccc3c(c2)OCO3)cc(=O)c2ccccc21` the AC50 was 10 µM (active).
For `Cc1noc(C)c1CS(=O)(=O)c1ccc(Br)cc1`, the AC50 was 15.8 µM (active).
With `Cc1cc(O)c(C(C)C)cc1N=Cc1ccccc1O` the AC50 was 3.16 µM (active).
In the case of `COc1ccccc1CCn1c(=O)c(-c2ccc(F)c(F)c2)nc2cncnc21`, the AC50 is reported as 3.16 µM (active).
With `COc1ccc(-n2c(=O)c(-c3cc(F)cc(F)c3)nc3cncnc32)cc1` the AC50 was 12.6 µM (active).
Work on `Cc1nc(SCC(=O)c2ccc(F)cc2)c([N+](=O)[O-])[nH]1` yielded an activity, negative = inhibition of 5.95% [at 2.29 µM].
In the case of `COc1ccc(CNc2nc(-c3c(C)noc3C)nc3ccccc23)c(OC)c1`, the AC50 is reported as 2.51 µM (active).
Molecule `CC(C)CO/N=C1/C[C@@H](O)[C@@H](O)[C@@H]2[C@@H]3C(=O)N(C[C@@H]4CCCO4)C(=O)[C@H]3CC[C@H]12` has an activity, negative = inhibition of -0.365% [at 11.4 µM].
With `CN(C)c1ncc2nc(-c3ccccc3)c(=O)n(CCc3ccccc3)c2n1` the AC50 was “inactive”.
`O=c1c(-c2cc(F)cc(F)c2)nc2cncnc2n1-c1ccccc1` was tested, and the AC50 was “inactive”.
Molecule `CCOc1c2ccc(C(=O)NCCc3cccs3)cc2nn1CC` has an activity, negative = inhibition of -0.473% [at 2.29 µM].
`Cc1ccc(C2C(C(=O)c3ccco3)=C(O)C(=O)N2c2nnc(C)s2)cc1` (configuration not stated) was tested, and the AC50 was “inactive”.
In the case of `O=c1[nH]c2[nH]c(=S)[nH]c(=S)c2[nH]1`, the activity, negative = inhibition is reported as -17.9% [at 11.4 µM].
For `Cc1cccc(N(CC(=O)N2CCOCC2)S(C)(=O)=O)c1`, the AC50 was “inactive”.
`COc1ccc(NC(=O)N2CC3(CCN(C(=O)c4cccn4C)CC3)C2)cc1` was tested, and the AC50 was “inactive”.
For `Cc1ccc(S(=O)(=O)CCCS(=O)(=O)c2ccc(C)cc2)cc1`, the AC50 was 12.6 µM (active).
For `Cc1ncc(CO)c(CO)c1O`, the AC50 was “inactive”.
For `c1ccc(-c2csc3ncn4cnnc4c23)cc1`, the AC50 was “inactive”.
With `CCc1c2c(nc3ccc(OC)cc13)COC2` the AC50 was 15.8 µM (active).
With `Cc1ccc(C)c(-c2cc(C(=O)Nc3sc(C)c(C)c3C(N)=O)c3ccccc3n2)c1` the AC50 was 2.82 µM (active).
In the case of `O=C(COc1cccc(NC(=O)c2cccc([N+](=O)[O-])c2)c1)c1ccc(Br)cc1`, the AC50 is reported as “inactive”.
With `CC(C(=O)NC1CCCC1)N(C(=O)c1ccc(-c2ccccc2)[nH]1)c1ccccc1F` (configuration not stated) the AC50 was 3.98 µM (active).
For `Cc1cc(Cl)ccc1OCC(=O)N/N=C1\CCCc2ccccc21`, the AC50 was 12.6 µM (active).
With `CCCCN1C(=O)C(NC(=O)CC(C)C)(C(F)(F)F)C2=C1CC(C)(C)CC2=O` (configuration not stated) the activity, negative = inhibition was -16% [at 2.29 µM].
`O=C(/C=C\c1ccc2c(c1)OCO2)c1ccc(F)cc1` was tested, and the AC50 was 3.16 µM (active).
`Cc1ccc(C(=O)C(OC(=O)CCC(=O)Nc2cccc(C)c2)c2ccccc2)cc1` (configuration not stated) was tested, and the AC50 was 25.1 µM (active).
`Cc1cc(-c2ccc(/C=N/n3cnnc3)o2)c([N+](=O)[O-])cc1C` was tested, and the AC50 was “inactive”.
In the case of `COc1ccc(CCNC(=O)c2nnn(CC(=O)Nc3ccccc3C)c2N)cc1OC`, the AC50 is reported as 12.6 µM (active).
For `Cc1cc(C)nc(SCc2nnc(SCC(N)=O)n2Cc2ccco2)n1`, the AC50 was 15.8 µM (active).
In the case of `COC(=O)C1=C(N)Oc2cc(C)n(CC3CCCO3)c(=O)c2C1c1ccccc1OC` (configuration not stated), the AC50 is reported as 6.31 µM (active).
